Compounds with a hit are over-represented: about 7.2% of the library has one in this group of screens.
AHR act – activators of human aryl hydrocarbon receptor; hit rate 2.5% among 320,000; activation, % at 5 µM; P35869; AHR-responsive luciferase reporter cells, luminescence; in the data active = activation above about 47%;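 note: 0% = vehicle wells and 100% = reference agonist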
Target sequence (P35869 whole entry, looked up): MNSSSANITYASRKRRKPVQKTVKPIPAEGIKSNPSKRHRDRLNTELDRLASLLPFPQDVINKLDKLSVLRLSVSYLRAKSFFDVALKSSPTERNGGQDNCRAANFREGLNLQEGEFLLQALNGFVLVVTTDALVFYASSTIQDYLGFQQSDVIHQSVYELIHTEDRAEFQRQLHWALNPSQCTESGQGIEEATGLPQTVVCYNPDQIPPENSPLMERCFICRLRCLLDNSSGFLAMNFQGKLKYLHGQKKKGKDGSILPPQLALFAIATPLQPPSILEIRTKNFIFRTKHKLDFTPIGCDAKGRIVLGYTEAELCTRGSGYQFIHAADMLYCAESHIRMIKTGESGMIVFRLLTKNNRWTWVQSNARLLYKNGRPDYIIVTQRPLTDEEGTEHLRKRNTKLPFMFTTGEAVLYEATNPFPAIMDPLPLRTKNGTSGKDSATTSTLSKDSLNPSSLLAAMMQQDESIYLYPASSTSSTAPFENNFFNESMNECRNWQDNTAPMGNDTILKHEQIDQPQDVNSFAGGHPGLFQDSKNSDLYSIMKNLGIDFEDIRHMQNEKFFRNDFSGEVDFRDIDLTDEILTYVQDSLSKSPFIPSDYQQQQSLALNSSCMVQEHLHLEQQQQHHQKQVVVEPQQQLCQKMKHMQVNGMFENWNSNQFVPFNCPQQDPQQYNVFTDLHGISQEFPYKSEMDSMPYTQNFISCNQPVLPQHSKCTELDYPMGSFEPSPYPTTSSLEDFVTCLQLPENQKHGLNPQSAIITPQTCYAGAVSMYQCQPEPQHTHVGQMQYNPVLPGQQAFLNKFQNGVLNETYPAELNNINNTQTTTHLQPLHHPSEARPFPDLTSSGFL
Mot1-301 SUMO – SUMOylation pathway inhibition by Mot1-301 growth rescue | S. cerevisiae Mot1-301 growth rescue, ATP luminescence, 38.5C; percent above DMSO median, 100 means doubled | growth rescue, % at 18.8 µM | hit rate 1% among 320,000 | AID 2716;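 active = every valid replicate shows activation above 250% relative to neutral control wells; inactive = the rest, any valid replicate at or below 250%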;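 note: OY570 slx delta 5 strain wells were the positive control but not used for scaling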
VLA-4 inh – inhibition in a human VLA-4 binding assay. P13612. VLA-4 expressing cells, ligand binding flow cytometry. inhibition, % (about 7 µM as worked out from the volumes in the protocol). hit rate 0.2% among 330,000. AID 2557; in the data active = inhibition above about 50%
Efflux pump inh – antifungal efflux pump inhibition, Nile Red retention; S. cerevisiae Candida pump triplex; hit rate 0.44% among 330,000; inhibition, % at 10 µM;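 active = plate passing quality check with inhibition over a set limit, or well fluorescence over plate mean plus 4 SD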;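 note: Nile Red retained in pooled yeast measured as flow cytometry median fluorescence; 0% = buffer negative control and 100% = Enniatin B positive control; higher means more Nile Red kept so more efflux inhibition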
ALR H2O2 inh – inhibitors of human sulfhydryl oxidase ALR. purified ALR, DTT oxidation, H2O2 HRP-luminol luminescence. inhibition, % (test concentration not listed). hit rate 3.8% among 290,000;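 active = mean replicate inhibition above about 79%, with every replicate also reaching it, limit read from the data; inconclusive = only one of the two criteria met; inactive = mean below limit and not every replicate reaching it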
A1 inh – inhibitors of the anti-apoptotic protein A1, read as caspase activation. MEF A1-2A-BIM cells, Caspase-Glo 3/7 luminescence, 3 h; percent of clofoctol response, vehicle zero. caspase activation, % (concentration not given with the values). hit rate 0.066% among 330,000. AID 2462;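 active = over half of replicate activation scores above 10%, or exactly half above 10 with the replicate mean above 10; inconclusive = replicate mean below 10 yet half the replicates above 10; inactive = over half of replicates below 10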
Active calls of the source: *.

Screening CC(=O)c1cccc(NC(=O)c2ccc3c(c2)OCO3)c1 returned AHR act 23.2, Mot1-301 SUMO -0.2, VLA-4 inh -3.1, Efflux pump inh -0.1, ALR H2O2 inh -8.0 and A1 inh -6.3.
Oc1ccc(-c2csc(-c3c[nH]c4ccccc34)n2)c(O)c1 was read as AHR act 61.1*, Mot1-301 SUMO 1.6, VLA-4 inh 11.4, Efflux pump inh -0.1, ALR H2O2 inh 5.0 and A1 inh 0.0.
For Cc1nc(NN)c2c3c(sc2n1)COC(C)(C)C3 the results were AHR act 12.6, Mot1-301 SUMO 3.8, VLA-4 inh -8.0, Efflux pump inh 0.1, ALR H2O2 inh -1.0 and A1 inh 3.1.
For COc1ccc(NC2CCCN(C(=O)CN3C(=O)c4ccccc4C3=O)C2)cc1OC (stereo not drawn) the results were AHR act 1.6, Mot1-301 SUMO -3.7, VLA-4 inh 24.2, Efflux pump inh 0.0, ALR H2O2 inh 98.3* and A1 inh 0.8.
Cc1noc(C)c1NC(=O)N(C)C[C@H]1Oc2ccc(NC(=O)c3ccncc3)cc2C(=O)N([C@H](C)CO)C[C@@H]1C was read as AHR act 0.3, VLA-4 inh -10.5 and Efflux pump inh -0.1.
For CCc1ccc(N(CC(=O)N2CCN(Cc3ccccc3)CC2)S(C)(=O)=O)cc1 the results were Mot1-301 SUMO -3.5, VLA-4 inh 5.8, Efflux pump inh 0.0, ALR H2O2 inh -6.8 and A1 inh -2.0.
For O=C(Nc1cccc(C(=O)NC2CCCC2)c1)c1ccccc1 the results were AHR act 11.0, Mot1-301 SUMO -3.2, VLA-4 inh -7.5, Efflux pump inh 0.1, ALR H2O2 inh -6.1 and A1 inh -0.3.
For CCN(CC)S(=O)(=O)c1cc(NC(=O)CSc2nnc(N)s2)ccc1C the results were AHR act 0.4, Mot1-301 SUMO -2.9, VLA-4 inh -3.4, Efflux pump inh -0.3, ALR H2O2 inh 38.5 and A1 inh 1.7.
Screening Cc1ccc(-c2cc(-c3n[nH]c(=S)n3C)c3ccccc3n2)cc1 returned AHR act -5.1, Mot1-301 SUMO 95.8, VLA-4 inh -6.1, Efflux pump inh 0.0, ALR H2O2 inh 97.0* and A1 inh 0.2.
`CC(NC(=O)CSc1nnc(-c2cccnc2)n1N)c1ccccc1` (stereo not drawn) gave AHR act 3.7, Mot1-301 SUMO 0.9, VLA-4 inh 7.0, Efflux pump inh 0.2, ALR H2O2 inh -8.9 and A1 inh -0.4.
Screening CCOC(=O)C1CCN(C(=O)c2ccc3c(Cl)c4c(nc3c2)CCCC4)CC1 returned AHR act 7.1, Mot1-301 SUMO 19.1, VLA-4 inh -82.7, Efflux pump inh 0.2, ALR H2O2 inh 95.4* and A1 inh 0.2.
Screening COc1ccc(Cc2nnc(SCC(=O)NCC3CCCO3)o2)cc1 (stereo not drawn) returned AHR act 1.6, Mot1-301 SUMO 2.2, VLA-4 inh 26.0, Efflux pump inh 0.0, ALR H2O2 inh -5.1 and A1 inh -1.4.
Screening O=C(Nc1ccc2snnc2c1)N1CCOCC1 returned AHR act 3.4, Mot1-301 SUMO 3.4, VLA-4 inh 15.8, Efflux pump inh -0.1, ALR H2O2 inh 76.8* and A1 inh -0.3.
Screening CC(C)(C)NC(=O)CN(C(=O)CS(=O)CC(=O)Nc1ccc(F)cc1)c1ccc2c(c1)OCCO2 (stereo not drawn) returned AHR act -0.9, Mot1-301 SUMO 1.0, VLA-4 inh 34.5, Efflux pump inh 0.0, ALR H2O2 inh 0.1 and A1 inh 0.2.
`COC(=O)c1ccc2nc(NC(=O)C3CCCCC3)sc2c1` gave AHR act 4.4, Mot1-301 SUMO 682.7, VLA-4 inh -1.4, Efflux pump inh 0.0, ALR H2O2 inh -7.9 and A1 inh 0.5.
Screening CN1CCN(C=NC2=NN(c3cccc(C(F)(F)F)c3)CC2)CC1 returned AHR act 4.3, Mot1-301 SUMO 105.1, VLA-4 inh -7.9, Efflux pump inh -0.5, ALR H2O2 inh 98.8* and A1 inh 0.0.
`CCN1C(=O)/C(=C\c2cccc(OC(=O)c3ccco3)c2)SC1=S` gave AHR act 0.8, Mot1-301 SUMO 321.2*, VLA-4 inh -6.3, Efflux pump inh 0.0 and A1 inh 0.4.
For O=C(OCc1cncs1)c1ccccc1 the results were AHR act 0.7, Mot1-301 SUMO 333.8, VLA-4 inh -8.2, Efflux pump inh 0.0 and A1 inh 0.9.
For Cc1cc(NN)nc(Cc2ccccc2)n1 the results were AHR act 2.5, Mot1-301 SUMO 35.4, VLA-4 inh 3.8, Efflux pump inh -0.2, ALR H2O2 inh 81.4* and A1 inh 1.0.
For COc1cc(NC(=O)C2CCCN(S(=O)(=O)c3ccc4c(c3)CCCN4C(C)=O)C2)cc(OC)c1 (stereo not drawn) the results were AHR act 8.0, Mot1-301 SUMO -6.2, VLA-4 inh 8.6, Efflux pump inh 0.5, ALR H2O2 inh -2.6 and A1 inh 0.3.
`CCC(c1nnc(SCC(=O)NC2CCCCC2)n1Cc1ccccc1)N(C)C` (stereo not drawn) gave AHR act 0.9, Mot1-301 SUMO -7.2, VLA-4 inh 15.7, Efflux pump inh 0.0, ALR H2O2 inh -3.2 and A1 inh 0.0.
Cn1c(C(=O)Nc2ccc3c(c2)OCCO3)cc2sccc21 was read as AHR act 42.5, Mot1-301 SUMO 2.3, VLA-4 inh 8.8, Efflux pump inh -0.1, ALR H2O2 inh -17.0 and A1 inh -7.6.
For O=S(=O)(c1cccc2nsnc12)N1CCN(C/C=C\c2ccccc2)CC1 the results were AHR act -5.1, Mot1-301 SUMO 308.6*, VLA-4 inh -1.4, Efflux pump inh 0.0, ALR H2O2 inh -4.0 and A1 inh 0.4.
Screening CCCCC(=O)Nc1nc(C)c(-c2csc(Nc3cc(Cl)ccc3OC)n2)s1 returned AHR act 70.3*, Mot1-301 SUMO 1.2, VLA-4 inh 0.8, Efflux pump inh 0.0, ALR H2O2 inh -1.7 and A1 inh inconclusive.
`Cc1ccc(C2C(C(=O)c3cccs3)=C(O)C(=O)N2c2cccc(C)n2)cc1` (stereo not drawn) gave AHR act -1.8, Mot1-301 SUMO 19.2, VLA-4 inh -2.1, Efflux pump inh 0.0, ALR H2O2 inh 24.1 and A1 inh -0.7.
`Cc1cnc(NC(=O)COc2ccccc2)s1` gave AHR act -8.7, Mot1-301 SUMO 8.1, VLA-4 inh -0.6, Efflux pump inh 0.2 and A1 inh -4.0.
Screening O=[N+]([O-])c1ccc2nc(C3CCCCC3)[nH]c2c1 returned AHR act 11.9, Mot1-301 SUMO 4.3, VLA-4 inh -15.3, Efflux pump inh -0.3, ALR H2O2 inh 97.2* and A1 inh 1.4.
CC(=O)Nc1nc(CC(=O)c2ccccc2)cs1 was read as AHR act 57.7*, Mot1-301 SUMO 10.1, VLA-4 inh -9.7, Efflux pump inh -0.1, ALR H2O2 inh 3.7 and A1 inh -0.2.
For Cc1cc(SCC(=O)c2ccc(O)c(O)c2)nc2ccccc12 the results were AHR act -2.6, Mot1-301 SUMO -17.9, VLA-4 inh 4.6, Efflux pump inh 0.1, ALR H2O2 inh 99.6* and A1 inh 0.3.

From PubChem
